LGR2 antag = inhibitors of bursicon-induced LGR2 CRE-luciferase signal, primary screen, cell-based, HEK293, CRE-luciferase reporter, bursicon stimulation. inhibition, % at 9.99 µM. bursicon-stimulated, 4 h. 0.35% of 380,000 active. Drosophila bursicon receptor LGR2 (rickets);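 active means drop in luminescence signal, shown as inhibition above about 50% in the replicate tests, limit read from the data, passing the limit was not always enough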;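 further: agonist challenge used bursicon conditioned medium at about half maximal strength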
MITF TRPM1 inh = inhibitors of MITF-dependent TRPM1 promoter reporter, primary screen, cell-based, SK-MEL-5, single point, luciferase; inhibition, % at 12.5 µM; AID 488899, 2010; 0.83% of 330,000 active; SK-MEL-5 TRPM1 promoter luciferase, 24 h;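 active means mean inhibition across replicates of 60% or more, whatever share of single replicates reaches that level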
PGC1a acetyl inh = inhibitors of PGC1a acetylation signal, primary screen, cell-based, U2OS, AlphaScreen, inhibitor mode. AlphaScreen anti-acetyl-lysine; with virally co-expressed GCN5 acetyltransferase. inhibition, % at 15.6 µM. 0.17% of 350,000 active;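 active means every replicate shows inhibition of at least 40%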
EWS-Fli inh = EWS/Fli-driven NR0B1 reporter inhibitors, primary screen, A673 cells, NR0B1 luciferase, luminescence, MLPCN library; viability-normalised; inhibition, % at 12.6 µM; 0.67% of 350,000 active; AID 651661, 2012;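 active means mean inhibition of at least 50% after viability correction, with every replicate also passing that limit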;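 further: firefly luciferase signal divided by Alamar Blue viability fluorescence both relative to DMSO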
LMP1 NFkB inh = EBV LMP1-driven NF-kappaB luciferase reporter inhibitors, primary screen, cell-based, luminescence, single point. LMP1-induced NF-kappaB luciferase reporter cells. inhibition, % at 12.5 µM. 0.69% of 350,000 active. AID 504558, 2011; in the data active means inhibition above about 41%
PAX8 reporter = inhibitors of PAX8-driven TPO luciferase reporter, primary screen, RMG-I cells, single concentration; AID 652154, 2013; SteadyGlo, 24 h; 1.2% of 360,000 active; inhibition, % at 12.6 µM;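 active means mean replicate inhibition at least 60% with every replicate also reaching 60%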;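 further: luciferase light reporting Pax8 driven TPO promoter activity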
Of the large screens only hits and unclear results are named; the others gave an inactive call; ! = a repeat was not active. Hits are enriched below; roughly 2.2% of the tested compounds scored in any of these assays.

O=C(Nc1cc(S(=O)(=O)N2CCOCC2)ccc1N1CCOCC1)c1ccccc1[N+](=O)[O-]	none
O=C(C[C@@H]1CC[C@H]2[C@@H](COC[C@@H](O)CN2S(=O)(=O)c2ccc(F)cc2)O1)N[C@H]1CCN(Cc2ccccc2)C1	none (no result: MITF TRPM1 inh, LMP1 NFkB inh)
COc1cccc(C2Nc3ccc4ccccc4c3C3=C2C(=O)CC(C)(C)C3)c1OCC(=O)O (configuration not stated)	LMP1 NFkB inh 55 (no result: PGC1a acetyl inh)
COc1cccc(NC(=O)N2CC3(C2)[C@H](c2ccccc2)[C@@H](CO)N3C(=O)C2CCC2)c1	none (no result: MITF TRPM1 inh, LMP1 NFkB inh)
CN(C)CCNC(=O)c1cc2c(s1)-c1ccc(Cl)cc1SC2	MITF TRPM1 inh 99.8, PAX8 reporter 93.5 (no result: PGC1a acetyl inh)
O=C(c1ccccc1)c1cc(Cl)ccc1N1C(=O)C=CC1=O	MITF TRPM1 inh 84, PAX8 reporter inconclusive (no result: LGR2 antag, PGC1a acetyl inh)
CCCNC(=O)[C@@H]1[C@@H](CO)[C@@H]2Cn3c(ccc(-c4ccccc4)c3=O)[C@H]1N2Cc1ccccc1F	none (no result: MITF TRPM1 inh, PGC1a acetyl inh, LMP1 NFkB inh, PAX8 reporter)
CCC(=O)Nc1ccc(C(=O)OCc2ccccc2)cc1	none
C[C@H]1CN([C@@H](C)CO)C(=O)Cc2cc(NC(=O)Nc3ccc4c(c3)OCO4)ccc2O[C@H]1CN(C)S(=O)(=O)c1ccc(Cl)cc1	EWS-Fli inh 58 (no result: MITF TRPM1 inh, LMP1 NFkB inh, PAX8 reporter)
COc1cc(/C=C/C(=O)c2ccc3c(c2)OCCO3)cc(Br)c1OCC(=O)N(C)C	LGR2 antag 60, MITF TRPM1 inh 93, EWS-Fli inh 61 (no result: PGC1a acetyl inh)
Cc1ccn2c(Nc3ccccc3C)c(-c3ccccn3)nc2c1	none
Cc1cccc(-n2c(O)c(C=Nc3c(C)n(C)n(-c4ccccc4)c3=O)c3ccccc3c2=O)n1	LMP1 NFkB inh 58!
COc1ccc(-c2nc(-c3cccs3)no2)cc1	LGR2 antag 81, EWS-Fli inh 82, LMP1 NFkB inh 48
CCc1nc(N)nc(N)c1-c1ccc(N(C)Cc2ccccc2)c([N+](=O)[O-])c1	EWS-Fli inh 56
CN1CCN(c2ccc(S(=O)(=O)N3CCCCC3)cc2NC(=O)/C=C/c2ccc(Cl)c([N+](=O)[O-])c2)CC1	PAX8 reporter 88 (no result: PGC1a acetyl inh)
Cc1noc(C)c1NC(=O)N[C@@H]1C=C[C@H](CC(=O)N2CCN(C)CC2)O[C@H]1CO	none (no result: MITF TRPM1 inh, LMP1 NFkB inh)
O=C(Cn1ncc(Cl)c(Cl)c1=O)NC(=O)NC1CCCCC1	LGR2 antag 96.3, MITF TRPM1 inh 115.2, PGC1a acetyl inh inconclusive, EWS-Fli inh 62.2, PAX8 reporter 91.4
Cc1noc(C)c1S(=O)(=O)Nc1ccc2c(c1)C(=O)N([C@@H](C)CO)C[C@@H](C)[C@H](CN(C)C(=O)NC1CCCCC1)OCCCC[C@@H](C)O2	none (no result: MITF TRPM1 inh, PGC1a acetyl inh, LMP1 NFkB inh)
Cc1noc(C)c1NC(=O)Nc1cccc2c1O[C@H](CN(C)C(=O)Nc1cccc3ccccc13)[C@H](C)CN([C@@H](C)CO)C2=O	none (no result: MITF TRPM1 inh, LMP1 NFkB inh)
COc1ccc(S(=O)(=O)N(C)C[C@@H]2Oc3c(NS(=O)(=O)c4ccc(C)cc4)cccc3C(=O)N([C@@H](C)CO)C[C@H]2C)cc1	none (no result: MITF TRPM1 inh, PGC1a acetyl inh, EWS-Fli inh, LMP1 NFkB inh, PAX8 reporter)
CS(=O)(=O)c1ccc(CNC(=O)C2(C(F)(F)F)CC(CCCO)CCCO2)cc1 (configuration not stated)	EWS-Fli inh 59 (no result: MITF TRPM1 inh, PGC1a acetyl inh, LMP1 NFkB inh)
O=C(COc1ccc(C(=O)c2ccc(F)cc2)cc1)NCc1ccc(F)cc1	EWS-Fli inh 57 (no result: PGC1a acetyl inh)
Oc1ccc(C[C@@H](CN2CCCC2CN2C(=S)NC[C@@H]2Cc2ccccc2)N2C[C@H](Cc3ccccc3)N(CC3CCCCC3)C2=S)cc1 (some centres not stated)	none (no result: MITF TRPM1 inh, PGC1a acetyl inh, LMP1 NFkB inh)
CCn1c(Sc2ccc([N+](=O)[O-])cn2)nnc1-c1ccco1	PAX8 reporter 71 (no result: PGC1a acetyl inh)
CCCOCCOC(=O)c1[nH]c2c(c1C)C(=O)CC(c1cc(OC)ccc1OC)C2 (configuration not stated)	EWS-Fli inh 56
O=C1N(c2ccccc2)C[C@@H]2C[C@@H](c3cc4ccccc4o3)N3CCC[C@@]123	LGR2 antag 90, LMP1 NFkB inh 90, PAX8 reporter 98
COc1ccc(NC(=O)CN2C(=O)NC(C)(c3ccc(C)cc3)C2=O)c([N+](=O)[O-])c1 (configuration not stated)	LMP1 NFkB inh 51.2
C[C@@H]1CN([C@@H](C)CO)C(=O)c2cc(C#Cc3ccccc3F)cnc2O[C@@H]1CN(C)S(=O)(=O)c1ccccc1F	none (no result: MITF TRPM1 inh, LMP1 NFkB inh, PAX8 reporter)
C[C@H]1CN([C@@H](C)CO)C(=O)Cc2cc(NC(=O)Nc3ccc4c(c3)OCO4)ccc2O[C@H]1CN(C)S(=O)(=O)c1ccccc1	EWS-Fli inh 55 (no result: MITF TRPM1 inh, LMP1 NFkB inh, PAX8 reporter)
CC1=C(C(=O)OC(C)(C)C)C(c2ccc3ccccc3c2)NC(=O)N1C (configuration not stated)	PGC1a acetyl inh 66
COc1ccc(NC(=O)N[C@@H]2C=C[C@@H](CC(=O)NC3CCC3)O[C@H]2CO)cc1	none (no result: MITF TRPM1 inh, LMP1 NFkB inh)
COc1cc(Cl)cc(C(c2c(C(=O)O)[nH]c3ccccc23)c2c(C(=O)O)[nH]c3ccccc23)c1O	LMP1 NFkB inh 48
O=C(NCC1CCCO1)C(=O)NCC(c1ccco1)N1CCN(c2ccccc2)CC1 (configuration not stated)	PAX8 reporter 151
Cc1ccccc1Nc1c(-c2ccccn2)nc2ccccn12	EWS-Fli inh 52
COc1ccc(-n2nc3c(N4CCC(C(=O)NCCc5ccccc5C)CC4)nnc(C)c3c2C)cc1	MITF TRPM1 inh 89 (no result: LGR2 antag, PGC1a acetyl inh, EWS-Fli inh, PAX8 reporter)
O=C(OCc1ccccc1)c1ccc(NCc2cc(O)ccc2O)cc1	LGR2 antag 54, MITF TRPM1 inh 81, EWS-Fli inh 62
COCC(=O)Nc1ccc2c(c1)C(=O)N(C)C[C@@H](OC)[C@@H](C)CN(C(=O)c1cnccn1)[C@@H](C)CO2	none (no result: MITF TRPM1 inh, LMP1 NFkB inh, PAX8 reporter)
CCCCNc1c(-c2ccc(OC)c(SC3CCCCC3)c2)nc2ccc(C)cn12	LGR2 antag 52.0!
CCCNC(=O)Nc1ccc2c(c1)OC[C@H](C)N(Cc1ccncc1)C[C@@H](C)[C@@H](OC)CN(C)C2=O	none (no result: MITF TRPM1 inh, LMP1 NFkB inh)
Oc1ccccc1-c1cc(C(F)(F)C(F)F)nc(-c2ccccc2)n1	none (no result: EWS-Fli inh, PAX8 reporter)
C=CCC[C@H](Cc1ccc(F)cc1)C(=O)OC[C@H](Cc1c[nH]c2ccccc12)NC(=O)[C@@H](CC=C)CC(=O)N(CCO)Cc1ccccc1	none (no result: PGC1a acetyl inh)
CN(C)C(=O)C[C@@H]1C[C@H]2c3cc(NC(=O)Nc4ccccc4F)ccc3O[C@H]2[C@H](CO)O1	none (no result: MITF TRPM1 inh, LMP1 NFkB inh)
C[C@@H]1CN([C@@H](C)CO)C(=O)c2cc(NC(=O)Cc3cn(C)c4ccccc34)ccc2O[C@@H]1CN(C)S(=O)(=O)c1cccs1	none (no result: MITF TRPM1 inh, LMP1 NFkB inh, PAX8 reporter)
CC[C@@H](C(=O)[C@@H](C)[C@@H](O)[C@H](C)[C@@H]1O[C@@H]([C@@H](CC)C(=O)O)CC[C@@H]1C)[C@H]1O[C@]2(C=C[C@@H](O)[C@]3(CC[C@@](C)([C@H]4CC[C@](O)(CC)[C@H](C)O4)O3)O2)[C@H](C)C[C@@H]1C	MITF TRPM1 inh 78, PAX8 reporter 109 (no result: LGR2 antag)
O=C(O)CSc1ncnc2scc(-c3ccccc3)c12	none
COc1cc(F)c(C2=CC(=O)C[C@H](c3ccc4c(c3)OCO4)C2)cc1F	none
CCn1c(NC(=O)c2ccc(C)cc2)c2ccccc2nc1=O	LMP1 NFkB inh 79 (no result: LGR2 antag, EWS-Fli inh, PAX8 reporter)

Bioassay records deposited in PubChem by Broad Institute.
